Data as given in PubChem BioAssay AID1159580 (chemical genetic matrix, 2015).
Among all 5,500 compounds or so, about 2,000 (36%) were called active. Another 18% or so got no clear call; they are omitted. Rule as the data show it: active = normalized growth mostly below about 0.91 (no sharp cut-off); inconclusive = no clear call, values can overlap the other calls; inactive = mostly above about 0.92. This is one part of the list.

Assay: chemical genetic growth profiling, strain panel (AID 1159580);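 also: tested at 20 µM; growth read once vehicle control cultures reached saturation at 30 °C; 1 = growth at the plate median or of vehicle wells; lower values mean less growth of the strain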
Conditions: growth OD
[1] = S. cerevisiae deletion strains, locus YDL101C, strain DUN1, stronger effect = lower value
[2] = S. cerevisiae deletion strains, locus YHR030C, strain SLT2, stronger effect = lower value
[3] = S. cerevisiae deletion strains, locus YBR229C, strain ROT2, stronger effect = lower value
[4] = S. cerevisiae deletion strains, locus YDR150W, strain NUM1, stronger effect = lower value
[5] = S. cerevisiae deletion strains, locus YEL061C, strain CIN8, stronger effect = lower value
[6] = S. cerevisiae deletion strains, locus YHR087W, strain rtc3, stronger effect = lower value
[7] = S. cerevisiae deletion strains, locus YJR043C, strain POL32, stronger effect = lower value
[8] = S. cerevisiae deletion strains, locus YJR075W, strain HOC1, stronger effect = lower value
[9] = S. cerevisiae deletion strains, locus YLR039C, strain RIC1, stronger effect = lower value
[10] = S. cerevisiae deletion strains, locus YLR058C, strain SHM2 (second series), stronger effect = lower value
[11] = S. cerevisiae deletion strains, locus YLR085C, strain ARP6, stronger effect = lower value
[12] = S. cerevisiae deletion strains, locus YLR262C, strain YPT6, stronger effect = lower value
[13] = S. cerevisiae deletion strains, locus YML094W, strain GIM5, stronger effect = lower value
[14] = S. cerevisiae deletion strains, locus YMR219W, strain ESC1, stronger effect = lower value
[15] = S. cerevisiae deletion strains, locus YMR263W, strain SAP30, stronger effect = lower value
[16] = S. cerevisiae deletion strains, locus YMR307W, strain GAS1, stronger effect = lower value
[17] = S. cerevisiae deletion strains, locus YNL153C, strain GIM3, stronger effect = lower value
[18] = S. cerevisiae deletion strains, locus YNL298W, strain CLA4 (second series), stronger effect = lower value
[19] = S. cerevisiae deletion strains, locus YNL322C, strain KRE1, stronger effect = lower value
[20] = S. cerevisiae deletion strains, locus YNR030W, strain Alg12, stronger effect = lower value
[21] = S. cerevisiae deletion strains, locus YPL055C, strain LGE1, stronger effect = lower value
[22] = S. cerevisiae deletion strains, locus YPL241C, strain CIN2, stronger effect = lower value
[23] = S. cerevisiae deletion strains, locus YPR135W, strain CTF4, stronger effect = lower value
[24] = S. cerevisiae strains, strain wild type, stronger effect = lower value

Measured: normalized growth

CCCC1c2ccsc2CCN1C(=S)Nc1ccc(Cl)cc1Cl (centres undefined)
inactive: S. cerevisiae deletion strains, locus YAR019C, strain CDC15, stronger effect = lower value 0.969 | S. cerevisiae deletion strains, locus YBL105C, strain PKC1, stronger effect = lower value 0.971 | S. cerevisiae deletion strains, locus YBR135W, strain CKS1, stronger effect = lower value 0.983 | S. cerevisiae deletion strains, locus YBR136W, strain MEC1, stronger effect = lower value 0.972 | S. cerevisiae deletion strains, locus YBR160W, strain CDC28, stronger effect = lower value 0.984 | S. cerevisiae deletion strains, locus YDL017W, strain CDC7, stronger effect = lower value 0.973 | S. cerevisiae deletion strains, locus YDL028C, strain MPS1, stronger effect = lower value 0.971 | [1] 0.984 | S. cerevisiae deletion strains, locus YDL108W, strain KIN28, stronger effect = lower value 0.987 | S. cerevisiae deletion strains, locus YDL132W, strain cdc53, stronger effect = lower value 0.98 | S. cerevisiae deletion strains, locus YDL214C, strain PRR2, stronger effect = lower value 0.984 | S. cerevisiae deletion strains, locus YDR052C, strain DBF4, stronger effect = lower value 0.981 | S. cerevisiae deletion strains, locus YDR054C, strain cdc34, stronger effect = lower value 0.962 | S. cerevisiae deletion strains, locus YDR226W, strain ADK1, stronger effect = lower value 0.968 | S. cerevisiae deletion strains, locus YDR477W, strain SNF1, stronger effect = lower value 0.974 | S. cerevisiae deletion strains, locus YER123W, strain YCK3, stronger effect = lower value 0.952 | S. cerevisiae deletion strains, locus YER133W, strain GLC7, stronger effect = lower value 0.968 | S. cerevisiae deletion strains, locus YFL009W, strain cdc4, stronger effect = lower value 0.971 | S. cerevisiae deletion strains, locus YFL029C, strain CAK1, stronger effect = lower value 0.967 | S. cerevisiae deletion strains, locus YFR003C, strain YPI1, stronger effect = lower value 0.975 | S. cerevisiae deletion strains, locus YFR019W, strain FAB1, stronger effect = lower value 0.986 | S. cerevisiae deletion strains, locus YFR028C, strain CDC14, stronger effect = lower value 0.963 | S. cerevisiae deletion strains, locus YGR040W, strain KSS1, stronger effect = lower value 0.959 | S. cerevisiae deletion strains, locus YGR052W, strain FMP48, stronger effect = lower value 1 | S. cerevisiae deletion strains, locus YGR092W, strain DBF2, stronger effect = lower value 0.946 | [2] 0.922 | S. cerevisiae deletion strains, locus YHR079C, strain IRE1, stronger effect = lower value 0.975 | S. cerevisiae deletion strains, locus YHR082C, strain KSP1, stronger effect = lower value 0.987 | S. cerevisiae deletion strains, locus YHR205W, strain SCH9, stronger effect = lower value 0.878 | S. cerevisiae deletion strains, locus YIL147C, strain SLN1, stronger effect = lower value 0.973 | S. cerevisiae deletion strains, locus YJL095W, strain BCK1, stronger effect = lower value 0.961 | S. cerevisiae deletion strains, locus YJL128C, strain PBS2, stronger effect = lower value 0.946 | S. cerevisiae deletion strains, locus YJL157C, strain FAR1, stronger effect = lower value 0.981 | S. cerevisiae deletion strains, locus YJR016C, strain ILV3, stronger effect = lower value 0.972 | S. cerevisiae deletion strains, locus YJR066W, strain TOR1 (second series), stronger effect = lower value 0.946 | S. cerevisiae deletion strains, locus YJR066W, strain TOR1, stronger effect = lower value 0.981 | S. cerevisiae deletion strains, locus YKL048C, strain ELM1, stronger effect = lower value 0.975 | S. cerevisiae deletion strains, locus YKL067W, strain YNK1, stronger effect = lower value 0.97 | S. cerevisiae deletion strains, locus YKL101W, strain HSL1, stronger effect = lower value 0.964 | S. cerevisiae deletion strains, locus YKL193C, strain SDS22, stronger effect = lower value 0.969 | S. cerevisiae deletion strains, locus YKL203C, strain TOR2, stronger effect = lower value 1.02 | S. cerevisiae deletion strains, locus YLR113W, strain HOG1, stronger effect = lower value 0.897 | S. cerevisiae deletion strains, locus YLR133W, strain CKI1, stronger effect = lower value 0.974 | S. cerevisiae deletion strains, locus YLR403W, strain SFP1, stronger effect = lower value 0.931 | S. cerevisiae deletion strains, locus YML070W, strain DAK1, stronger effect = lower value 0.944 | S. cerevisiae deletion strains, locus YMR001C, strain CDC5, stronger effect = lower value 0.977 | S. cerevisiae deletion strains, locus YMR205C, strain PFK2 (second series), stronger effect = lower value 0.968 | S. cerevisiae deletion strains, locus YMR277W, strain FCP1, stronger effect = lower value 0.977 | S. cerevisiae deletion strains, locus YNL006W, strain LST8, stronger effect = lower value 0.991 | S. cerevisiae deletion strains, locus YNL020C, strain ARK1, stronger effect = lower value 0.986 | S. cerevisiae deletion strains, locus YNL161W, strain CBK1, stronger effect = lower value 0.98 | S. cerevisiae deletion strains, locus YNL183C, strain NPR1, stronger effect = lower value 0.966 | S. cerevisiae deletion strains, locus YNL207W, strain RIO2, stronger effect = lower value 0.97 | S. cerevisiae deletion strains, locus YNL222W, strain SSU72, stronger effect = lower value 0.976 | S. cerevisiae deletion strains, locus YNL307C, strain MCK1 (second series), stronger effect = lower value 0.973 | S. cerevisiae deletion strains, locus YOL078W, strain AVO1, stronger effect = lower value 0.974 | S. cerevisiae deletion strains, locus YOL136C, strain PFK27, stronger effect = lower value 0.958 | S. cerevisiae deletion strains, locus YOR061W, strain CKA2, stronger effect = lower value 0.964 | S. cerevisiae deletion strains, locus YOR119C, strain RIO1, stronger effect = lower value 1.02 | S. cerevisiae deletion strains, locus YOR231W, strain MKK1, stronger effect = lower value 0.978 | S. cerevisiae deletion strains, locus YOR329C, strain SCD5, stronger effect = lower value 0.974 | S. cerevisiae deletion strains, locus YPL031C, strain PHO85, stronger effect = lower value 0.966 | S. cerevisiae deletion strains, locus YPL153C, strain RAD53, stronger effect = lower value 0.971 | S. cerevisiae deletion strains, locus YPL204W, strain HRR25, stronger effect = lower value 0.985 | S. cerevisiae deletion strains, locus YPL209C, strain IPL1, stronger effect = lower value 0.974 | S. cerevisiae deletion strains, locus YPL256C, strain CLN2, stronger effect = lower value 0.932 | S. cerevisiae deletion strains, locus YPR025C, strain CCL1, stronger effect = lower value 0.983 | S. cerevisiae deletion strains, locus YPR106W, strain ISR1, stronger effect = lower value 0.973 | S. cerevisiae deletion strains, locus YPR111W, strain DBF20, stronger effect = lower value 0.959 | S. cerevisiae deletion strains, strain NNK1, stronger effect = lower value 0.965 | S. cerevisiae deletion strains, strain TSCII, stronger effect = lower value 0.959

O=c1[nH]c(-c2cc(Br)cs2)nc2ccc(Cl)cc12
active: [14] 1.13 [resistant]
inactive: S. cerevisiae deletion strains, locus YAL013W, strain DEP1, stronger effect = lower value 1.01 | [3] 1.01 | [1] 1 | [4] 0.938 | [5] 1.01 | [2] 1.03 | [6] 1.04 | [7] 1.01 | [8] 1.06 | [9] 1.1 | [10] 1 | [11] 1.06 | [12] 1.07 | [13] 1.04 | [15] 0.954 | [16] 1.06 | [17] 1.04 | [18] 1.04 | [19] 1.01 | [20] 1.04 | [21] 0.896 | [22] 0.999 | [23] 1.07 | [24] 1.02

O=c1[nH]cnc2ccc(Br)cc12
inactive: [3] 1.01 | [1] 0.98 | S. cerevisiae deletion strains, locus YDL134C, strain PPH21, stronger effect = lower value 1.01 | [4] 0.918 | [5] 0.998 | S. cerevisiae deletion strains, locus YGR078C, strain PAC10, stronger effect = lower value 1 | [2] 0.994 | [6] 1.01 | S. cerevisiae deletion strains, locus YJL187C, strain SWE1, stronger effect = lower value 1.01 | [7] 1.02 | [8] 1.01 | S. cerevisiae deletion strains, locus YKL190W, strain CNB1, stronger effect = lower value 1.01 | [9] 1.02 | [10] 1.01 | [11] 1.01 | [12] 1.01 | [13] 0.98 | [14] 1.01 | [15] 0.949 | [16] 1.02 | [17] 1 | [18] 1.04 | [19] 1.01 | [20] 1.01 | [21] 0.921 | [22] 1.01 | [23] 0.97 | [24] 1
